According to PMC12864922, “TDP-43 directly inhibits mRNA accumulation in neurites through modulation of mRNA stability”:
Over roughly 9,900 sequences, “r (bound/input frequency ratio)” has its median near 0.7; the highest 2% begin near 6.5. The sample holds the highest values, similar sequences and a random draw of the others, so the mix is not that of the screen.

B1: ENSMUSG00000022095.189|Fam160b2 (ssRNA)
RNA: GGGAGUUCUACAGUCCGACGAUCGCUUCGAUAUCCGCAUGCUAGUUGGCUUCCCUCCUGGGCAAGGAGGAGCAGGCCAGAGCCCCUUUUGCUUCCUUUUCCUGCCCAUGCCACCUCUCGAAGCCGGGCACAGGUUGCCAGGAGGUGACAUGAAAGAGGAGGAAACUCCAUGACCUCUACAUCCCCCGCAGUCCUCCCAGCGGGGGAGGACUUCUCUGCUGCUCCGAAGAACAUCAUGCACUCCUGUGUGUGUGUGUGAGUGUGUGUGUGUGUGUGUGUGUGUGUGUGUGUGUAUGUGUGUGUACUCUUGCGGUCGCACUAGUGUGGAAUUCUCGGGUGUCAAGG
B2: ENSMUSG00000022095.187|Fam160b2 (ssRNA)
RNA: GGGAGUUCUACAGUCCGACGAUCGCUUCGAUAUCCGCAUGCUAAGGCCUGCAGUUGUUGGCUUCCCUCCUGGGCAAGGAGGAGCAGGCCAGAGCCCCUUUUGCUUCCUUUUCCUGCCCAUGCCACCUCUCGAAGCCGGGCACAGGUUGCCAGGAGGUGACAUGAAAGAGGAGGAAACUCCAUGACCUCUACAUCCCCCGCAGUCCUCCCAGCGGGGGAGGACUUCUCUGCUGCUCCGAAGAACAUCAUGCACUCCUGUGUGUGUGUGUGAGUGUGUGUGUGUGUGUGUGUGUGUGUGUGUGUGCUCUUGCGGUCGCACUAGUGUGGAAUUCUCGGGUGUCAAGG
B3: ENSMUSG00000022095.188|Fam160b2 (ssRNA)
RNA: GGGAGUUCUACAGUCCGACGAUCGCUUCGAUAUCCGCAUGCUAGCAGUUGUUGGCUUCCCUCCUGGGCAAGGAGGAGCAGGCCAGAGCCCCUUUUGCUUCCUUUUCCUGCCCAUGCCACCUCUCGAAGCCGGGCACAGGUUGCCAGGAGGUGACAUGAAAGAGGAGGAAACUCCAUGACCUCUACAUCCCCCGCAGUCCUCCCAGCGGGGGAGGACUUCUCUGCUGCUCCGAAGAACAUCAUGCACUCCUGUGUGUGUGUGUGAGUGUGUGUGUGUGUGUGUGUGUGUGUGUGUGUGUAUGUGCUCUUGCGGUCGCACUAGUGUGGAAUUCUCGGGUGUCAAGG
B4: ENSMUSG00000061578.732|Ksr2 (ssRNA)
RNA: GGGAGUUCUACAGUCCGACGAUCGCUUCGAUAUCCGCAUGCUAGGGGUCAUUGUUCAAUCCUGUAUCAAGACCUUGGAGUUGUCUAAGGCUGUGGGUUUUAAAUACCUGCUGCAGGCCUCCCAUCUCUGGCUCUUUGUUUCCACUCUGGCCCAAGUUUGAGUCUCCAUAUGGGCCCUUCCUGUCCUCAUGCCCUGCCUGUCUUCAUUCCACCCAUCCACCCUCCUAAGGAUUGGUCUUGUUCCGAGAGUGAUCCUGGUAACGCCAAGCCUCCCUCUGCCCCUGUGUUGGCUUCUGUGACGGACCUCUUGCGGUCGCACUAGUGUGGAAUUCUCGGGUGUCAAGG
B5: ENSMUSG00000061578.853|Ksr2 (ssRNA)
RNA: GGGAGUUCUACAGUCCGACGAUCGCUUCGAUAUCCGCAUGCUAAAGCAAAGAGCAAUACAGGAAAAGGUCAGGGGUGAGAUGUGUCAUUGCCACUUCCUCCAGCUAGGACCUUUGAGCAUCACAUUGUGAAGCCAUCCAGGGACUUGGGGGUUAGGUCAGAGGUAUCAAUACAUCUCCGGAAACAUCGUCACAGAUACCUAGAGGUACUUCAUUGAUCCCUUGAAAAGCAUGUCUUAAUUCUGUUAAGAUGUCAAUCAAGAUUACACAUCUCACUGCUUCACAGGCCAUCAGGGCCCCAUUCUCUCUUGCGGUCGCACUAGUGUGGAAUUCUCGGGUGUCAAGG
B6: ENSMUSG00000022095.187|Fam160b2|213:226;228:260 (ssRNA)
RNA: GGGAGUUCUACAGUCCGACGAUCGCUUCGAUAUCCGCAUGCUAAGGCCUGCAGUUGUUGGCUUCCCUCCUGGGCAAGGAGGAGCAGGCCAGAGCCCCUUUUGCUUCCUUUUCCUGCCCAUGCCACCUCUCGAAGCCGGGCACAGGUUGCCAGGAGGUGACAUGAAAGAGGAGGAAACUCCAUGACCUCUACAUCCCCCGCAGUCCUCCCAGCGGGGGAGGACUUCUCUGCUGCUCCGAAGAACAUCAUGCACUCCACACACACACACACACACACACACACACACACACACACACACACACACCUCUUGCGGUCGCACUAGUGUGGAAUUCUCGGGUGUCAAGG
B7: ENSMUSG00000022095.195|Fam160b2 (ssRNA)
RNA: GGGAGUUCUACAGUCCGACGAUCGCUUCGAUAUCCGCAUGCUAAGCCCCUUUUGCUUCCUUUUCCUGCCCAUGCCACCUCUCGAAGCCGGGCACAGGUUGCCAGGAGGUGACAUGAAAGAGGAGGAAACUCCAUGACCUCUACAUCCCCCGCAGUCCUCCCAGCGGGGGAGGACUUCUCUGCUGCUCCGAAGAACAUCAUGCACUCCUGUGUGUGUGUGUGAGUGUGUGUGUGUGUGUGUGUGUGUGUGUGUGUGUAUGUGUGUGUAUAUGUGUGUGUGUGUGUGUAUGUGUGUGUGUGUGUGCUCUUGCGGUCGCACUAGUGUGGAAUUCUCGGGUGUCAAGG
B8: ENSMUSG00000022095.185|Fam160b2|225:238;240:260 (ssRNA)
RNA: GGGAGUUCUACAGUCCGACGAUCGCUUCGAUAUCCGCAUGCUAUUACCUCACAACAGGCCUGCAGUUGUUGGCUUCCCUCCUGGGCAAGGAGGAGCAGGCCAGAGCCCCUUUUGCUUCCUUUUCCUGCCCAUGCCACCUCUCGAAGCCGGGCACAGGUUGCCAGGAGGUGACAUGAAAGAGGAGGAAACUCCAUGACCUCUACAUCCCCCGCAGUCCUCCCAGCGGGGGAGGACUUCUCUGCUGCUCCGAAGAACAUCAUGCACUCCACACACACACACACACACACACACACACACACACACCUCUUGCGGUCGCACUAGUGUGGAAUUCUCGGGUGUCAAGG
B9: ENSMUSG00000022095.196|Fam160b2 (ssRNA)
RNA: GGGAGUUCUACAGUCCGACGAUCGCUUCGAUAUCCGCAUGCUAUUUUGCUUCCUUUUCCUGCCCAUGCCACCUCUCGAAGCCGGGCACAGGUUGCCAGGAGGUGACAUGAAAGAGGAGGAAACUCCAUGACCUCUACAUCCCCCGCAGUCCUCCCAGCGGGGGAGGACUUCUCUGCUGCUCCGAAGAACAUCAUGCACUCCUGUGUGUGUGUGUGAGUGUGUGUGUGUGUGUGUGUGUGUGUGUGUGUGUAUGUGUGUGUAUAUGUGUGUGUGUGUGUGUAUGUGUGUGUGUGUGUGUGAGUGCUCUUGCGGUCGCACUAGUGUGGAAUUCUCGGGUGUCAAGG
B10: ENSMUSG00000022095.181|Fam160b2 (ssRNA)
RNA: GGGAGUUCUACAGUCCGACGAUCGCUUCGAUAUCCGCAUGCUAAGAGCACUCGGGCGGCGCCAGGCAUUACCUCACAACAGGCCUGCAGUUGUUGGCUUCCCUCCUGGGCAAGGAGGAGCAGGCCAGAGCCCCUUUUGCUUCCUUUUCCUGCCCAUGCCACCUCUCGAAGCCGGGCACAGGUUGCCAGGAGGUGACAUGAAAGAGGAGGAAACUCCAUGACCUCUACAUCCCCCGCAGUCCUCCCAGCGGGGGAGGACUUCUCUGCUGCUCCGAAGAACAUCAUGCACUCCUGUGUGUGUGUGCUCUUGCGGUCGCACUAGUGUGGAAUUCUCGGGUGUCAAGG
B11: ENSMUSG00000022095.197|Fam160b2 (ssRNA)
RNA: GGGAGUUCUACAGUCCGACGAUCGCUUCGAUAUCCGCAUGCUAUUCCUUUUCCUGCCCAUGCCACCUCUCGAAGCCGGGCACAGGUUGCCAGGAGGUGACAUGAAAGAGGAGGAAACUCCAUGACCUCUACAUCCCCCGCAGUCCUCCCAGCGGGGGAGGACUUCUCUGCUGCUCCGAAGAACAUCAUGCACUCCUGUGUGUGUGUGUGAGUGUGUGUGUGUGUGUGUGUGUGUGUGUGUGUGUAUGUGUGUGUAUAUGUGUGUGUGUGUGUGUAUGUGUGUGUGUGUGUGUGAGUGAGUGUGCUCUUGCGGUCGCACUAGUGUGGAAUUCUCGGGUGUCAAGG
B12: ENSMUSG00000022095.198|Fam160b2 (ssRNA)
RNA: GGGAGUUCUACAGUCCGACGAUCGCUUCGAUAUCCGCAUGCUAUUCCUGCCCAUGCCACCUCUCGAAGCCGGGCACAGGUUGCCAGGAGGUGACAUGAAAGAGGAGGAAACUCCAUGACCUCUACAUCCCCCGCAGUCCUCCCAGCGGGGGAGGACUUCUCUGCUGCUCCGAAGAACAUCAUGCACUCCUGUGUGUGUGUGUGAGUGUGUGUGUGUGUGUGUGUGUGUGUGUGUGUGUAUGUGUGUGUAUAUGUGUGUGUGUGUGUGUAUGUGUGUGUGUGUGUGUGAGUGAGUGUGUGUGUGCUCUUGCGGUCGCACUAGUGUGGAAUUCUCGGGUGUCAAGG
B13: ENSMUSG00000058297.304|Spock2|17:22 (ssRNA)
RNA: GGGAGUUCUACAGUCCGACGAUCGCUUCGAUAUCCGCAUGCUAAGUGAGGGCAGCCCCCACACACGUGGAAGAGGCUGGGCAGCUAGCUACUGGGGACCUUGUGCUGAGGCUUCCAGGACAAAGCCCCAGUCUGGCUCUCCCCCAGCCUCUCAGGGGCACUGGCUGGUCACAUCCACUGAGUAUUGAUCGGUUGGACUUUAGGGAAGAGCCUCCUCCUUCCCAUUCCUUUCUGCCACCCUGGAAUGGCCACCUUAAUCGUCAUCUCCUCGGGGGGAAUACGGAAAUGUCACCAAGCUCCAUAACUCUUGCGGUCGCACUAGUGUGGAAUUCUCGGGUGUCAAGG

Molecular target: TDP-43 (Homo sapiens, UniProt Q13148 1-414)
Sequence (Q13148 whole entry): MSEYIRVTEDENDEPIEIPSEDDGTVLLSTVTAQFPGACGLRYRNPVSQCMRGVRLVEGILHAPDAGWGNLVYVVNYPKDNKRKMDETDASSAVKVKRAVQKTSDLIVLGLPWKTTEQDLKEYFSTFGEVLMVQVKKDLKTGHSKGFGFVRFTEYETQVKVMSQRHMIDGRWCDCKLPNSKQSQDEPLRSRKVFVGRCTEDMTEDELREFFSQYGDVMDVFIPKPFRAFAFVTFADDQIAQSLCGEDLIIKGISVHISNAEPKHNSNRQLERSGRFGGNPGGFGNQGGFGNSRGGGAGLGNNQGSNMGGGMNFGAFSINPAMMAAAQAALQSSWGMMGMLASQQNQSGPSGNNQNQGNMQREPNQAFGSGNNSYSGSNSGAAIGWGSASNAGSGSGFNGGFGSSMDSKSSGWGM
Test: RNA Bind-n-Seq with designed 260-mer pool; 25 mM Tris-HCl, 150 mM KCl, 3 mM MgCl2, BSA (printed 500 mg/mL), 20 units/mL SUPERase IN; pH not stated; 500 nM RNA pool, 1 h, 4 C; TDP-43 5, 50, 500 nM; high values mean tight binding
Conditions: protein: recombinant; tags: SBP (GST cleaved off with PreScission; pGEX-GST-SBP)
Method in brief: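 Duplicate measurements used two independent batches of recombinant SBP-tagged TDP-43, which was captured on streptavidin beads at 5, 50 or 500 nM. The beads were incubated with 500 nM of an in vitro-transcribed 260-nt 3′ UTR oligo pool for 1 h at 4 °C in 25 mM Tris-HCl, 150 mM KCl, 3 mM MgCl2, BSA and SUPERase IN. After washing, biotin elution, reverse transcription, PCR amplification and sequencing, binding was expressed as R: each oligo's normalized read abundance in the bound sample over its abundance in input.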

Question: For B1, which binding signal is on record?
Answer: 5.45 R (bound/input frequency ratio)

Question: With B2 as the binder, how does the binding signal read?
Answer: 6.28 R (bound/input frequency ratio)

Question: B3 was tested. Which binding signal did it give?
Answer: 7.09 R (bound/input frequency ratio)

Question: Which binding signal does the source give for B4 here?
Answer: 1.54 R (bound/input frequency ratio)

Question: How did the binding signal turn out when B5 was run?
Answer: 0.223 R (bound/input frequency ratio)

Question: With B6 as the binder, how does the binding signal read?
Answer: 1.89 R (bound/input frequency ratio)

Question: How did the binding signal turn out when B7 was run?
Answer: 9.34 R (bound/input frequency ratio)

Question: Which binding signal does the source give for B8 here?
Answer: 2.7 R (bound/input frequency ratio)

Question: How did the binding signal turn out when B9 was run?
Answer: 6.8 R (bound/input frequency ratio)

Question: Which binding signal does the source give for B10 here?
Answer: 0.283 R (bound/input frequency ratio)

Question: How did the binding signal turn out when B11 was run?
Answer: 6.5 R (bound/input frequency ratio)

Question: How did the binding signal turn out when B12 was run?
Answer: 10 R (bound/input frequency ratio)

Question: Which binding signal does the source give for B13 here?
Answer: 0.535 R (bound/input frequency ratio)
